Sampled rows, rich in hits. Any-hit rate of the full collection: about 2.3%.
C diff growth: C. difficile growth inhibition. Clostridium difficile clinical isolate growth, OD600, 24 h; hits give low values. growth activity, negative = inhibition, % at 16 µg/mL (by protocol). 86,000 compounds, 0.25% hits;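 active = mean growth activity at or below -80% and every replicate also at or below -80%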;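 also: 0% = DMSO wells and -100% = levofloxacin 16 µg/mL wells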
Pf Dd2 inh: inhibitors of Plasmodium falciparum Dd2 growth; P. falciparum Dd2 growth, SYBR Green, 72 h; hits give low values; activity change, % at 10 µM; 94,000 compounds, 2.3% hits; AID 1159554; in the data active = activity change below about -80%
Active calls of the source: *; . = no result shown; ! = not confirmed by another sample.

SMILES	C diff growth	Pf Dd2 inh
CCC(=O)N1CC(=O)N2[C@H](CO)[C@H](c3ccc(-c4cccc(C(=O)N(C)C)c4)cc3)[C@@H]2C1	0	19
C[C@H](CO)N1C[C@H](C)[C@@H](CN(C)C(=O)Nc2ccc(C(F)(F)F)cc2)Oc2c(NC(=O)CCCCCC(=O)Nc3ccccc3N)cccc2C1=O	8	-84*
COc1ccc(S(=O)(=O)N(C)C[C@H]2OCCCC[C@H](C)Oc3ccc(NC(=O)Nc4cccc5ccccc45)cc3C(=O)N([C@H](C)CO)C[C@@H]2C)cc1	0	-21
COc1ccc2c3c(n(C)c2c1)[C@H](CO)N(C(=O)C1CC1)CC31CCN(C(=O)CN(C)C)CC1	-3	-78
C[C@@H]1CCCCO[C@@H](CN(C)C(=O)Nc2ccccc2)[C@@H](C)CN([C@H](C)CO)C(=O)c2cc(NC(=O)Nc3ccc(C(F)(F)F)cc3)ccc2O1	-2	29
C[C@@H]1CCCCO[C@@H](CN(C)CC2CC2)[C@@H](C)CN([C@H](C)CO)C(=O)c2cc(NC(=O)CCCCCC(=O)Nc3ccccc3N)ccc2O1	-2	-78
C[C@H]1CCCCO[C@@H](CN(C)CC2CCCCC2)[C@@H](C)CN([C@@H](C)CO)C(=O)c2cc(NC(=O)Nc3ccc(C(F)(F)F)cc3)ccc2O1	-68	-82*
C[C@H](CO)N1C[C@H](C)[C@H](CN(C)Cc2cccnc2)Oc2cc(/C=C/c3ccccc3)ccc2S1(=O)=O	13	-58
C[C@@H]1CN([C@H](C)CO)C(=O)c2cc(-c3ccc(C(=O)N(C)C)cc3)cnc2O[C@H]1CN(C)C(=O)c1ccncc1	2	46
COc1ccc(NC(=O)Nc2ccc3c(c2)[C@@H]2C[C@H](CC(=O)NCCc4ccccc4)O[C@H](CO)[C@@H]2O3)cc1	1	-45
C[C@@H]1CN([C@H](C)CO)C(=O)c2cccc(NC(=O)c3nc4ccccc4s3)c2O[C@@H]1CN(C)Cc1ccc(C(=O)O)cc1	-1	-33
COc1ccc(S(=O)(=O)N(C)C[C@@H]2Oc3ccc(NC(=O)NC(C)C)cc3C(=O)N([C@@H](C)CO)C[C@@H]2C)cc1	-1	10
COc1ccc(CN(C)C[C@H]2OCCCC[C@@H](C)Oc3ccc(NS(=O)(=O)c4ccc(OC)cc4)cc3C(=O)N([C@H](C)CO)C[C@H]2C)cc1	-6	-87*
C[C@@H]1CN([C@H](C)CO)C(=O)c2cc(NS(C)(=O)=O)ccc2O[C@H]1CN(C)C(=O)Nc1ccccc1	-2	-4
COc1ccc2c3c(n(C)c2c1)[C@H](CO)N(C(=O)c1ccccc1)CC31CCN(C(C)=O)CC1	-1	-36
COc1ccc2c3c(n(C)c2c1)[C@@H](CO)N(C(=O)C1CCCCC1)CC31CCN(C(=O)Nc2cccc(F)c2)CC1	.	30
Cc1ccc(S(=O)(=O)N(C)C[C@@H]2OCCCC[C@H](C)Oc3ccc(NS(=O)(=O)c4ccc(F)cc4)cc3C(=O)N([C@@H](C)CO)C[C@@H]2C)cc1	3	-47
CC(C)NC(=O)Nc1ccc2c(c1)CC(=O)N([C@H](C)CO)C[C@@H](C)[C@H](CN(C)Cc1ccncc1)O2	-3	9
C[C@H]1CN([C@@H](C)CO)C(=O)Cc2cc(NS(=O)(=O)c3ccc(Cl)cc3)ccc2O[C@@H]1CN(C)Cc1ccc(C(=O)Nc2ccccc2N)cc1	2	-85*
C[C@H](CO)N1C[C@H](C)[C@H](CN(C)C(=O)Nc2cccc3ccccc23)OCCCC[C@H](C)Oc2ccc(NS(=O)(=O)c3ccc(F)cc3)cc2C1=O	-11	-31
COc1ccc2c3c(n(C)c2c1)[C@H](CO)N(Cc1cccnc1)CC31CCN(C(=O)c2cccnc2)CC1	0	-61
Cc1ccc(S(=O)(=O)Nc2ccc3c(c2)C(=O)N([C@H](C)CO)C[C@@H](C)[C@H](CN(C)C(=O)Nc2cccc4ccccc24)OCCCC[C@@H](C)O3)cc1	-4	-67
C[C@@H]1CCCCO[C@H](CN(C)S(=O)(=O)c2ccccc2)[C@H](C)CN([C@@H](C)CO)C(=O)c2cc(NS(=O)(=O)c3ccc(F)cc3)ccc2O1	-11	-32
CCCN(C)C[C@@H]1Oc2cc(C#Cc3cccnc3)ccc2S(=O)(=O)N([C@@H](C)CO)C[C@@H]1C	0	-86*
Cc1noc(C)c1NC(=O)Nc1ccc2c(c1)C(=O)N([C@H](C)CO)C[C@@H](C)[C@@H](CN(C)C(=O)Nc1ccc(C(F)(F)F)cc1)OCCCC[C@@H](C)O2	7	-87*
Cc1ccc(S(=O)(=O)Nc2ccc3c(c2)C(=O)N([C@@H](C)CO)C[C@H](C)[C@H](CN(C)Cc2ccccc2)OCCCC[C@H](C)O3)cc1	2	-55
COc1ccc(CN2CC3(CN(C(=O)Cc4ccccc4)C3)c3c([nH]c4cc(OC)ccc34)[C@H]2CO)cc1	-3	-89*
C[C@@H]1CCCCO[C@H](CN(C)S(=O)(=O)c2ccc(F)cc2)[C@@H](C)CN([C@@H](C)CO)C(=O)c2cc(NC(=O)Cc3ccccc3)ccc2O1	.	-76
O=C(Nc1ccc(C(F)(F)F)cc1)N1C[C@@H]2N[C@H](C1)C2c1ccc(/C=C/c2ccccc2)cc1 (stereo partly specified)	-100*	-90*!

Screening data (PubChem)
